Most compounds without a hit are left out; they make up all but 10% or so of the library.
IMPase inh – qHTS Assay for Identifying the Cell-Membrane Permeable IMPase Inhibitors | Inositol monophosphatase 1 (Rattus norvegicus), P97697 | CHO-M1 cells, IP1 accumulation, HTRF TR-FRET ratio | inhibition (IP1 accumulation), % at 46.1 µM | 120,000 tested, under 10 active; active = well fitted curve in the direction sought with a large enough effect in the signal ratio, not every such curve was filed as active; inconclusive = small, poorly fitted or top-dose-only effect, or a change in a side signal; inactive = no such curve, though single readings can be large or run the other way; the % refers to the signal ratio;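 note: cells stimulated with carbachol in lithium chloride buffer; higher means more IMPase inhibition seen as more IP1 and lower FRET ratio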
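Cellular IMPase inhibition is scored as a rise in cytosolic IP1, detected by competitive TR-FRET between d2-labelled IP1 and a europium anti-IP1 antibody. M1-expressing CHO cells were stimulated with carbachol for 30 min at 37C, with lithium (50 mM LiCl) present in the buffer.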
PNC assembly inh – High Content Assay for Compounds that inhibit the Assembly of the Perinucleolar Compartment; PC3M PTB-GFP, PNC prevalence imaging, 16 h; active compounds read low; activity change (PNC), negative = inhibition, % at 10 µM; AID 2417, 2010; 140,000 compounds, 3.1% hits;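 active = readout at or below -70, meaning at least 70% loss of cells showing the perinucleolar compartment, a nuclear body marking cancer cells; inconclusive = readout between -30 and a set limit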
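Read-out is percentage of cells bearing a perinucleolar compartment, from automated 20x imaging of fixed, Hoechst-stained PC3M PTB-GFP cells. Cells were seeded 4 h, then exposed 16 h to compound (23 nl of library stock) in duplicate plates.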
HPGD inh – qHTS Assay for Inhibitors of HPGD (15-Hydroxyprostaglandin Dehydrogenase); Potency, µM, most hits filed as inhibitors; 15-hydroxyprostaglandin dehydrogenase [NAD(+)] (Homo sapiens), P15428; 150,000 compounds, 4.3% hits; purified HPGD, NADH fluorescence kinetic, PGE2 substrate; AID 894, 2007
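NADH formation kinetics: reaction with 30 uM PGE2 and 1 mM NAD+ (final), 20 nM enzyme, Tris-HCl pH 8 with Tween 20, after 15 min compound preincubation at room temperature. Fluorescence change, last versus first of five reads.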
ALDH1A1 block – qHTS Assay for Inhibitors of Aldehyde Dehydrogenase 1 (ALDH1A1). Potency, µM (highest dose often 75.3 µM), hits mostly inhibitors. 220,000 compounds, 7.3% hits. AID 1030, 2008. Purified ALDH1A1, NADH fluorescence, propionaldehyde substrate. Aldehyde dehydrogenase 1A1 (Homo sapiens), P00352
Target sequence (P00352 whole entry, looked up): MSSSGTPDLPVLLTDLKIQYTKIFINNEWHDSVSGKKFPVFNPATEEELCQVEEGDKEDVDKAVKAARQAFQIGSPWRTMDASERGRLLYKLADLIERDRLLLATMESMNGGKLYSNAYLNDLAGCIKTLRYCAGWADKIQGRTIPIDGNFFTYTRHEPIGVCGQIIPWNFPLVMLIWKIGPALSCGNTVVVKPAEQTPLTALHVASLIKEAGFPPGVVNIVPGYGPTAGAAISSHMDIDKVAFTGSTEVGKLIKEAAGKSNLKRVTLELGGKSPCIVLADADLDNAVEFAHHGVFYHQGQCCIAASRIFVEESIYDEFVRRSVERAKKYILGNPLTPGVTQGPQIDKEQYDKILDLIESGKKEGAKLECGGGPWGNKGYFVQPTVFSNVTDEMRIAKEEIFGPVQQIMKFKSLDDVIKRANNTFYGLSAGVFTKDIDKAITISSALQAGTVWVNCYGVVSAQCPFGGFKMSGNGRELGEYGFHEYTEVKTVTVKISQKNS
LMNA splice mod – qHTS Assay for Modulators of Lamin A Splicing. HeLa LMNA splicing GFP/RFP minigene ratio, 48 h. Potency, µM (highest dose often 46.1 µM), usual class: inhibitors. 200,000 compounds, 0.01% hits. AID 1487, 2009; active = well fitted inhibition curve with a large enough effect in the signal ratio, with a control signal flat, not every such curve was filed as active; inconclusive = small, poorly fitted or top-dose-only effect, or effect the other way, or a change in a side signal; the % refers to the signal ratio
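S3 HeLa stable clones carrying a lamin A-EGFP splicing minigene plus DsRed2 were seeded at 600 cells/well in Opti-MEM with 2% FBS, pin-dosed and incubated 48 h at 37°C. Acumen cytometry (488 nm) gave the GFP/RFP total-intensity ratio.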
Luc counter – Counterscreen for Luciferase (Kinase-Glo TM) Inhibition; Kinase-Glo luciferase, ATP luminescence, 8 min; Potency, µM (doses to about 38.3 µM), usual class: inhibitors; 200,000 compounds, 0.28% hits; AID 1379, 2008; active = well fitted inhibition curve with a large enough effect; inconclusive = small, poorly fitted or top-dose-only effect; note: nearly all actives have a fitted effect of over 60% in size
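Compound is pinned into ATP-containing buffer (10 uM ATP, imidazole pH 7.2, 7 mM MgCl2). Kinase-Glo luciferase reagent is then added. Light output is recorded following an 8-min room-temperature incubation.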
Hits are given with their value; 0 = inactive; ? = inconclusive; - = no result given; [ ] = another dose, or the depositor's remark. Unless noted, calls come from the whole dose curve; as a rule, active = well fitted inhibition curve with a large enough effect (not every such curve was filed as active); inconclusive = small, poorly fitted or top-dose-only effect, or another doubt; inactive = no such curve, though single readings can be large or run the other way.

SMILES | IMPase inh | PNC assembly inh | HPGD inh | ALDH1A1 block | LMNA splice mod | Luc counter
O=C(NC(=S)NCC1CCCO1)c1ccccc1Br (centres undefined) | - | 0 | 0 | 0 | 0 | 0
Cc1ccc(NC(=O)c2cn(CCC#N)nc2-c2cccs2)c([N+](=O)[O-])c1 | 0 | -112.5 | 0 | ? | 0 | 0
COc1ccc(CNC(=O)c2cc3c(=O)n(Cc4ccco4)ccc3nc2C)c(OC)c1 | - | - | - | - | 0 | -
Cc1ccc(NC(=O)c2ccccc2NS(=O)(=O)c2ccc(Cl)s2)cc1 | - | -82 | 0 | 0 | ? | 0
CCCc1nn2c(=O)cc(COC(=O)c3ccccc3NC(=O)c3cccs3)nc2s1 | - | - | - | - | 0 | -
CCN1CCC(=NNC(=O)CC23CC4CC(CC(C4)C2)C3)CC1 | 0 | 0 | 0 | 1.8µM | 0 | 0
COc1cc(NC(=O)C2=C(N3CCOCC3)/C(=C\c3ccc(N(C)C)cc3)CCC2)cc(OC)c1OC | - | 0 | 0 | 18µM | ? | 0
CCOC(=O)C1CCN(C2CC(=O)N(c3ccc(OCC)cc3)C2=O)CC1 (centres undefined) | ? | ? | 0 | 28µM | ? | 0
COc1ccc(-c2ccc(SC)nn2)cc1 | - | - | - | 0 | 0 | 4.5µM
CCNc1ncc2nc(-c3ccc(F)cc3)c(=O)n(Cc3ccc(F)cc3)c2n1 | - | - | - | ? | 0 | -
S=c1[nH]cc(-c2ccccc2)n1-c1ccccc1 | 0 | 0 | 25µM | 3.2µM | 0 | 0
COc1cc2c(C(=O)NCc3ccc4c(c3)OCO4)cn(CC(C)C)c(=O)c2cc1OC | 0 | -113 | 0 | 0.14µM | 0 | 0
CCOC(=O)C(Cc1ccc(OC)c([N+](=O)[O-])c1)NC(=O)CCC(=O)Nc1ccc(C)cc1 (centres undefined) | - | - | - | 14µM | 0 | 0
CC(=O)Nc1ccc(Oc2ccc(-c3noc(C)n3)cc2)cc1 | 0 | 0 | 7.9µM | 0 | ? | 0
O=C(NCCSCc1ccco1)Nc1cccc(Cl)c1 | 0 | -84 | 0 | ? | ? | 0
O=C1C[C@@H](O)[C@@H](O)[C@H]2[C@@H]3C(=O)N(c4cccc(Oc5ccccc5)c4)C(=O)[C@@H]3CC[C@H]12 | - | - | - | 0[13.5 µM] | - | -
O=C(COc1ccc2ccccc2c1)NC1CC1 | 0 | 0 | 32µM | 0 | 0 | 0
CC1CC[C@@]2(C(=O)O)CC[C@]3(C)C(=CCC4[C@@]5(C)CCC(O)C(C)(C)C5CC[C@@]43C)C2C1C (some centres undefined) | - | - | 0 | 0 | ? | 0
O=C(c1ccc(S(=O)(=O)Cc2ccccc2F)c([N+](=O)[O-])c1)N1CCCC1 | - | - | - | ? | - | 0
S=C(Nc1ccccc1)Nc1ccccc1-n1cccc1 | - | - | - | 0 | - | -
CC(C)(C)c1[nH]nc2c1C(c1ccc(OC(=O)c3ccco3)cc1)C(C#N)=C(N)O2 (centres undefined) | 0 | 0 | 0 | 4.5µM | 0 | 0
O=C(CSc1nccn1-c1cccc(Cl)c1)NC1CCCC1 | 0 | 0 | 16µM | 0 | 0 | 0
CCOC(=O)c1[nH]n(-c2ccc(Cl)cc2)c(=O)c1C | - | -114.2 | 0 | ? | 0 | 0
O=C(OCC(=O)N1c2ccccc2Sc2ccccc21)c1ccc[n+]([O-])c1 | - | - | - | 24µM | 0 | 0
Cc1ccc(SC/C(O)=C(\C#N)c2nc3ccccc3s2)cc1 | 0 | 0 | 0 | 0 | 0 | 0
SMILES | IMPase inh | PNC assembly inh | HPGD inh | ALDH1A1 block | LMNA splice mod | Luc counter
CCOCCCn1c(=S)[nH]c2cc(C(=O)NCC(OC)OC)ccc2c1=O | - | - | - | 8.91µM | - | 0
Nc1nc2c(nc(Sc3ccc(Cl)cc3)n2C2OC(CO)C(O)C2O)c(=O)[nH]1 (centres undefined) | - | - | 0 | 0 | 0 | 0
COc1c(C)cc(C(=O)C2CCCN(C(=O)/C=C/c3ccccn3)C2)cc1C (centres undefined) | - | - | - | 14.1µM | - | 0
COc1ccc(CNC(=O)Cn2c(=O)n3nc(-c4ccc(OC)cc4)nc3c3ccccc32)cc1 | - | - | - | - | 0 | -
NCCCCCCN | - | - | 0 | 0 | - | -
O=c1cc(N2CCCCC2)c(-c2ccccc2)nn1Cc1ccc(Cl)cc1Cl | 0 | 0 | 0 | ? | ? | 0
C/C(CC1(O)C(=O)N(C)c2ccccc21)=N\O (centres undefined) | 0 | 0 | 0 | 0 | 0 | 0
COc1ccc(NS(=O)(=O)CC23CCC(CC2=O)C3(C)C)cc1 (centres undefined) | 0 | 0 | 0 | 7.94µM | 0 | 0
CC1CCc2c(sc(NC(=O)c3ccccc3)c2C(=O)Nc2ccccc2)C1 (centres undefined) | 0 | - | - | - | - | -
